Results reported in PubChem BioAssay AID602252 (Broad Institute, 2012).
In all, about 300,000 compounds went through this assay and about 2,700 (0.9%) were called active.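 Rule for the calls: active = mean inhibition of at least 30% with at least half of replicates also reaching 30%; inconclusive = no clear call, values can overlap the other calls; inactive = the rest.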 Many of the other results were omitted from the sample, so actives are more common in it than they were.

Biological target: Golgi-associated PDZ and coiled-coil motif-containing protein (Homo sapiens) (UniProt Q9HD26)
Assay: blockade of CAL PDZ-reporter peptide interaction – biochemical, fluorescence polarization, untagged CAL PDZ, HTS, primary screen (AID 602252);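 note: 0% = DMSO neutral control and 100% = excess unlabeled competitor peptide PRC23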
Settings: purified CAL PDZ, TMR-peptide fluorescence polarization, 1 h; at 24.9 µM; active compounds read high

inhibition, inactive:
Cc1ccc(C(=O)N2CCN(C(=O)N3CCOCC3)CC2)cc1 -4.62%
COc1ccc(CNc2nc(NCc3ccc(OC)cc3)c3ncn(C4CCCC4)c3n2)cc1 2.25%
Cc1cc(C(=O)COc2ccc(Br)cc2F)c(C)n1C1CC1 -6.1%
O=C(CCC(=O)N1CCN(S(=O)(=O)c2ccc(Cl)cc2)CC1)NCc1cccc(C(F)(F)F)c1 -4.29%
CCCCn1c(=S)[nH]c2ccccc2c1=O -2.2%
OC(COc1ccccc1)CN1CCN(c2cccc(Cl)c2)CC1 (configuration not stated) -5.9%
C=CC[C@H](CC(=O)N(CCO)Cc1ccccc1)C(=O)N[C@@H](COC(=O)[C@@H](CC=C)Cc1ccc(F)cc1)Cc1ccccc1 -5.7%
CCN(CC(=O)NCc1ccco1)S(=O)(=O)c1ccc(F)cc1 -5.17%
O=C(NCCCc1ccccc1)C1CCC(=O)N(CCc2ccc(Cl)cc2)C1 (configuration not stated) -3.25%
O=c1c(Cl)c(NC2CC2)cnn1-c1ccccc1 -0.978%
CCOC(=O)C1=C(C)N(C[C@@H]2CC[C@@H](Cc3ccc(-c4ccccc4)cc3)O2)C(=O)NC1c1ccc([N+](=O)[O-])cc1 (some centres not stated) -2.42%
Cc1ccc(OCC(=O)Nc2cccc3c2CCCC3)cc1C 1.05%
Cc1oc2nc(SCC(=O)NCc3cccnc3)nc(N)c2c1C -4.94%
Cc1cc(C)cc(OCC(=O)Nc2ccc(N3CCOCC3)cc2N2CCOCC2)c1 -3.82%
C/C(=N/NC(=O)c1cc(Cl)ccc1O)C12CC3CC(CC(C3)C1)C2 0.948%
COc1ccc(OCC(=O)N2CCN(C(=O)COc3ccccc3)CC2)cc1 -1.31%
Cc1ccc(C(=O)Nc2ccc3c(c2)OCCO3)cc1S(=O)(=O)N1CCOCC1 -4.3%
C=CCOC(=O)N1CCC2CC1c1cc(-c3ccc(OC)cc3)ccc12 (configuration not stated) -1.31%
CCOC(=O)c1ccc(NC(=S)Nc2cc(C)cc(C)n2)cc1 -17%
CCOC(=O)c1sc2nc(CSCC(=O)OCc3ccc(C(=O)OC)o3)[nH]c(=O)c2c1C -1.2%
C=CCOc1ccc(/C=C2/C(=O)ON=C2C)cc1OCC -3%
CN(c1ccc(C(=O)N2CCc3ccccc3C2)cc1)S(C)(=O)=O 3.47%
CN(C)S(=O)(=O)c1cccc(NC(=S)NCc2ccc3c(c2)OCO3)c1 -4.92%
CN(C)C(=S)N=c1ssc(=S)n1Cc1ccco1 -2.26%
O=C(O)c1ccc([N+](=O)[O-])cc1Sc1ccsc1 -2.87%
CCOC(=O)C(C)n1cnc2sc(C)c(C)c2c1=O (configuration not stated) -4.48%
C=CCC[C@H](Cc1ccc(F)cc1)C(=O)OC[C@@H](Cc1c[nH]c2ccccc12)NC(=O)[C@H](CC=C)CC(=O)N[C@H](CO)Cc1ccccc1 -1.97%
NC(=O)C1(N2CCCC2)CCN(Cc2ccccc2)CC1 -1.05%
Cc1nn(C)c(Oc2ccccc2)c1[N+](=O)[O-] -1.91%
COc1ccc(NC(=O)NCc2ccc3c(c2)OCO3)c(OC)c1 -1.76%
COc1ccc(/C=C/C(=O)OCC(=O)N2CCN(S(=O)(=O)c3ccc(C)cc3C)CC2)cc1OC 6.76%
O=C(NCc1ccccc1Cl)C1CCN(S(=O)(=O)c2cccc3nonc23)CC1 -3.79%
COc1ccc(C(=O)Nc2cccc(/C=C(/CCC(=O)O)c3nc4ccccc4s3)c2)cc1 -1.62%
Cc1csc(NC(=O)C2CCN(S(=O)(=O)c3ccccc3)CC2)n1 3.13%
COc1ccccc1C(=O)Nc1ccc(C)c(S(=O)(=O)N2CCCCC2)c1 -7.43%
COc1cccc(CN(C)CC(=O)Nc2ccccc2C(=O)Nc2ccccc2)c1 -7.24%
CN(C(=O)C1CCOC1)c1nnc(-c2cccnc2)s1 (configuration not stated) 5.89%
C/C(=N/Nc1nc(-c2ccccc2)c(CC(=O)O)s1)c1ccccc1 2.17%
CN(C(=O)c1cccc(NC(=O)C2CCN(C(=O)OC(C)(C)C)CC2)c1)C1CCC1 -3.04%
COCc1nnc(NC(=O)CS(=O)(=O)Cc2ccccc2)s1 -3.64%
CC(C)OC(=O)c1ccc(NCc2cc(O)ccc2O)cc1Cl 0.191%
CN(O)C(=S)c1ccccc1 -3.98%
COc1ccc(/C=C2/CCCc3ccccc3C2=O)cc1 1.76%
COc1cc(NC(=O)c2[nH]cnc2C(N)=O)cc(C(=O)Nc2cccc(C(F)(F)F)c2)c1 -1.42%
O=C(Nc1ccccc1)/C(=C\c1ccco1)NC(=O)c1ccco1 -6.57%
c1ccc(C(=NNc2nc3ccccc3s2)c2ccccn2)cc1 10.3%
O=C(NCc1cccs1)C1CCN(S(=O)(=O)c2ccc3c(c2)OCCO3)CC1 -6.83%
CN(Cc1ccccc1)C(=O)c1ccc(COc2ccccc2)cc1 -2.72%
CC1Cc2ccccc2N1S(=O)(=O)c1cccc(C(=O)NCC(c2ccco2)N2CCCC2)c1 (configuration not stated) 1.18%
CC[C@]12c3[nH]c4cc(CCC(=O)N(C)C)ccc4c3CCN1C(=O)[C@@H](CC(=O)NCC13CC4CC(CC(C4)C1)C3)C[C@@H]2C(=O)N1CCN(C(=O)C2CC2)CC1 5.74%
COc1ccc(CC(NC(C)=O)C(=O)NC2CCN(C(=O)C3CC3)CC2)cc1OC (configuration not stated) 5.28%
OCCC1CN(Cc2ccc3nsnc3c2)CCN1C1CCCC1 (configuration not stated) 2.19%
COCCNC(=O)C1CCN(S(=O)(=O)c2ccc3c(c2)OCCO3)CC1 -1.23%
CCNC(=S)Nc1cccc(Cl)c1C -2.42%
COc1ccc(C(=O)OCc2cc(=O)n3ccsc3n2)cc1F -3.31%
C=CCN1C=C(C(=O)c2ccccc2)C(=O)CC1 6.82%
c1ccc(-c2c[nH]c(-c3ccccc3)c2)cc1 -3.72%

inhibition, active:
Cc1c(Cl)cccc1NC(=S)NCc1ccc2c(c1)OCO2 51.1%
COc1ccccc1CC(NC(C)=O)C(=O)NC1CCN(C(=O)Nc2ccccc2Cl)CC1 (configuration not stated) 78.3%
O=C(Nc1ccc(F)cc1)C(=O)c1cn(CC(=O)N2CCOCC2)c2ccccc12 45.3%
Cc1cc(CNC(=O)C2CCC(=O)N(CCc3ccc(Cl)cc3)C2)no1 (configuration not stated) 45.2%
S=C(c1ccc(-c2ccccc2)o1)N1CCCCC1 54.6%
CCOC(=O)c1c(-c2ccc(-c3ccccc3)cc2)csc1NC(=O)CCC(=O)O 39.2%
Clc1ccc(C[n+]2cc(-c3ccc(Cl)cc3)n3c2CCC3)cc1 36.9%
CC1=NN(c2ccc(Cl)c(C(=O)O)c2)C(=O)/C1=C/c1ccc(-c2ccccc2[N+](=O)[O-])o1 64%
COc1cc(/C=C2/C(=O)ON=C2C)ccc1OCc1cccc(F)c1 40.4%
COc1ccc(S(=O)(=O)Nc2ccc(O)c(Sc3nc4ccccc4s3)c2)cc1 40.1%
COc1ccccc1CNC(=O)C1CCN(S(=O)(=O)c2ccc3c(c2)OCCO3)CC1 80.2%
Cc1cnc(NC(=O)c2ccccn2)s1 54.3%
CSc1ncccc1C(=O)NCC(c1ccco1)N1CCCCC1 (configuration not stated) 63.8%
COc1cccc(NC(=O)c2ccccc2N(Cc2ccccc2)S(C)(=O)=O)c1 44.6%
C=CCNC(=S)N/N=C/c1ccc(OCc2ccccc2)cc1 51.2%
